ALR inh: human ALR oxidase inhibition via reduced H2O2; AID 485317; purified ALR, DTT oxidation, H2O2 HRP-luminol luminescence; 3.8% of 290,000 active; P55789; inhibition, % (no concentration beside the values);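 active = mean replicate inhibition above about 79%, with every replicate also reaching it, limit read from the data; inconclusive = only one of the two criteria met; inactive = mean below limit and not every replicate reaching it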
Target sequence (P55789 whole entry, looked up): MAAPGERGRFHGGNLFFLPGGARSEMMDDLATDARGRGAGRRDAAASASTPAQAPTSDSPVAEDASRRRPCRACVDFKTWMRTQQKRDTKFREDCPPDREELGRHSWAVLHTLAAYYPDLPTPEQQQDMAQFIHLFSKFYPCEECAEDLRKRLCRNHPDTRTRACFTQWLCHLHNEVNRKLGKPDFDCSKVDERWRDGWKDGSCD
Bfl-1 A1 inh: inhibitors of the anti-apoptotic protein A1, read as caspase activation; AID 2462; caspase activation, % (test concentration not listed); MEF A1-2A-BIM cells, Caspase-Glo 3/7 luminescence, 3 h; percent of clofoctol response, vehicle zero; 0.066% of 330,000 active;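 active = over half of replicate activation scores above 10%, or exactly half above 10 with the replicate mean above 10; inconclusive = replicate mean below 10 yet half the replicates above 10; inactive = over half of replicates below 10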
Mot1-301 SUMO: inhibitors of SUMOylation pathway: yeast Mot1-301 growth rescue; 1% of 320,000 active; S. cerevisiae Mot1-301 growth rescue, ATP luminescence, 38.5C; percent above DMSO median, 100 means doubled; AID 2716; growth rescue, % at 18.8 µM;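 active = every valid replicate shows activation above 250% relative to neutral control wells; inactive = the rest, any valid replicate at or below 250%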;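 note: OY570 slx delta 5 strain wells were the positive control but not used for scaling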
Efflux pump mplx: blocks antifungal efflux pumps in multiplex yeast assay; S. cerevisiae Candida pump triplex, Nile Red efflux; inhibition, % at 10 µM; 0.44% of 330,000 active; AID 485275;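 active = plate passing quality check with inhibition over a set limit, or well fluorescence over plate mean plus 4 SD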;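 note: Nile Red retained in pooled yeast measured as flow cytometry median fluorescence; 0% = buffer negative control and 100% = Enniatin B positive control; higher means more Nile Red kept so more efflux inhibition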
VLA-4 inh: inhibition in a human VLA-4 binding assay; P13612; VLA-4 expressing cells, ligand binding flow cytometry; inhibition, % (about 7 µM as worked out from the volumes in the protocol); 0.2% of 330,000 active; in the data active = inhibition above about 50%
AHR act: human AHR activation. P35869. AHR-responsive luciferase reporter cells, luminescence. 2.5% of 320,000 active. activation, % at 5 µM. AID 2796; in the data active = activation above about 47%;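 note: 0% = vehicle wells and 100% = reference agonist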
Numbers without * were called inactive; u = inconclusive; x = not tested or not shown. Hits are enriched below; roughly 7.2% of the tested compounds scored in any of these assays.

SMILES	ALR inh	Bfl-1 A1 inh	Mot1-301 SUMO	Efflux pump mplx	VLA-4 inh	AHR act
Cc1ccc(N=C2C(=S)N(c3ccc(C)cc3)C(=N)N2/N=C/c2ccc(Cl)cc2)cc1	96*	0	x	0	13	10
Cc1c(NC(=O)c2cc(CC(C)C)on2)c(=O)n(-c2ccccc2)n1C	x	0	-6	0	22	1
CC1CCC(NC(=O)CCNC(=O)c2ccc(Br)cc2)CC1 (stereo not given)	-2	1	292	0	-3	6
COc1cccc(NC(=O)C2C3C=CC(C3)C2C(=O)O)c1 (stereo not given)	-5	2	-8	0	-5	-2
CCOc1cccc(/C=N/NC(=O)c2cc(C3CC3)[nH]n2)c1O	98*	1	-5	0	15	53*
Cc1csc(NC(=O)CSc2nc(C)nc3c2c(=O)n(C)c(=O)n3C)n1	98*	0	-8	0	-11	17
CC(=O)CSc1nc2ccc(Nc3nc(N4CCOCC4)nc(N4CCOCC4)n3)cc2s1	99*	0	2	0	10	-3
O=C(c1ccccc1)N1CCN=C1SCc1ccc([N+](=O)[O-])cc1	99*	0	-12	0	3	4
COc1ccc(Cc2nnc(-c3cccc(C)c3)o2)cc1OC	19	0	2	0	16	49*
CCn1c(SCC(=O)Nc2ccc(N(C)C)cc2)nnc1C1CC1	99*	-1	-14	0	-1	7
COc1ccc2nc(-c3ccc(F)cc3)sc2c1	-6	-11	18	0	26	5
COc1cccc(-c2nnc(-c3ccc(C)o3)o2)c1	1	-5	10	0	18	-1
Cc1ccc2[nH]c3c(c2c1)CCCC3NC(=O)CCl (stereo not given)	40	5.3*	6	0	10	4
COc1ccccc1NCCC(=O)OCC(=O)NC1CC1	99*	1	-5	0	9	-2
Cc1nnc(NC(=O)c2csc3c2CCCC3)s1	-18	-1	-4	0	0	55*
COc1ccc(-c2csc(NC(=O)[C@H](C)N3C(=O)C4CC=CCC4C3=O)n2)cc1OC (stereo not given in full)	91*	-2	2	0	-9	1
CC(NC(=O)c1ccccc1)C(=O)N/N=C/c1ccc(O)cc1 (stereo not given)	99*	0	344	0	7	0
Cn1c(NCc2c[nH]c3ccccc23)nc2ccccc21	36	0	-32	0	-3	74*
Cc1ccc2c(c1)sc(=NC(=O)c1cccs1)n2C	-5	-8	950	0	-1	56*
CS(=O)(=O)c1ccc(NC(=O)c2cccc(-n3cnnn3)c2)cc1	x	-1	-1	0	-18	4
CC(C)[C@H](NC(=O)C1CCN(S(=O)(=O)c2ccc(F)cc2)CC1)C(=O)NCc1ccco1	2	-1	10	0	8	0
Oc1ccc(Nc2nc(-c3ccccc3)nc3ccccc23)cc1	98*	-1	-7	0	1	3
Cc1ccc(-c2csc(/C(C#N)=C(\O)CN3CCN(C(=O)c4ccco4)CC3)n2)cc1	99*	0	3	0	-1	0
COc1ccc(C=O)cc1CSc1ccccn1	97*	0	-9	0	22	1
O=C(CSc1ncccn1)n1c2c(c3ccccc31)CCCC2	-4	1	4	0	-18	70*
SMILES	ALR inh	Bfl-1 A1 inh	Mot1-301 SUMO	Efflux pump mplx	VLA-4 inh	AHR act
Cc1cc([N+](=O)[O-])ccc1NC(=O)CCC(=O)N1CCCC1	-4	0	239	0	5	1
Cc1ccc2[nH]c(=O)c3cc(C(=O)N4CCN(C(=O)c5ccco5)CC4)sc3c2c1	34	-1	-4	0	-5	78*
CCOc1nc(N=C(N)N)nc2c(C)cccc12	-4	0	57	0	-2	49*
CCOC(=O)c1c(C)[nH]c(C2=NNC(=Nc3cccc(Cl)c3)SC2)c1C	0	0	235	-1	9	120*
O=C(NCCN1CCOCC1)NC1(C(F)(F)F)Oc2ccc(Cl)cc2O1 (stereo not given)	99*	1	-5	0	-28	0
CCc1ccc(S(=O)(=O)Nc2cc(SCC(=O)O)c(O)c3ccccc23)cc1	45	0	-21	0	11	53*
C(=N\Nc1nc(-c2ccccc2)cs1)/c1cccnc1	28	1	32	0	-8	44
CC1CCCC(C)N1C(=O)CSc1nnc(COc2ccccc2)n1-c1ccccc1 (stereo not given)	-2	1	-4	0	-11	0
N=c1c(C(=O)NCCc2ccccc2)cc2c(=O)n3ccccc3nc2n1Cc1ccco1	70	3	-4	0	42	3
CC(C)CN1C(=O)NC(NS(=O)(=O)c2ccc(N)cc2)(C(F)(F)F)C1=O (stereo not given)	99*	1	-2	0	40	-3
Cc1nc2cc(N)ccc2n1C1CCCCC1	100*	0	-3	0	-2	4
Cc1ccc(NC(=O)Nc2ccc(F)c(Cl)c2)cc1	-3	-2	-16	1	4	3
O=C(N[C@@H](Cc1ccccc1)C(=O)N1CCN(S(=O)(=O)c2ccccc2F)CC1)c1ccco1	4	0	-10	0	10	0
O=C1C=C(c2ccc(Oc3ccccc3)cc2)C[C@@H](c2ccc(F)cc2)C1	-7	0	1	0	-15	1
Cc1c(N=C2NC(=O)/C(=C/c3ccc(O)cc3)S2)c(=O)n(-c2ccccc2)n1C	99*	0	-3	1	9	5
O=C(COC(=O)C1CCC1)Nc1ncc(Cl)cc1Cl	-4	0	-2	0	3	0
CCC(CC)COC(=O)C1=C(C)NC(=O)NC1c1cccc([N+](=O)[O-])c1 (stereo not given)	-2	0	19	0	6	-3
CN(CCC#N)C(=O)COC(=O)[C@H](Cc1ccccc1)N1C(=O)c2ccccc2C1=O	-88	0	-12	0	14	54*
CNC(=S)NNC(=O)c1oc2nc(-c3ccccc3)cc(C)c2c1N	x	1	69	0	1	56*
COc1ccc(Nc2nc3ccccc3s2)cc1	-18	-4	7	0	7	2
Cc1ccc(Nc2nnc(SCc3cc(=O)n4ccsc4n3)s2)c(C)c1	x	0	-23	0	17	48*
Cc1nc2ccc(S(=O)(=O)NC(C(=O)NCc3ccc4c(c3)OCO4)C(C)C)cc2s1 (stereo not given)	-37	0	403	0	-34	4
CC(=O)OC1CC(C)(C)N(OC(=O)c2ccccc2)C(C)(C)C1	x	0	12	0	-3	0
Cc1ccc(-c2nc3ncccn3c2Nc2ccc3c(c2)OCCO3)o1	99*	1	9	0	1	7

Assay outcomes from PubChem.
